The values that follow come from article PMC7862700, “An all-to-all approach to the identification of sequence-specific readers for epigenetic DNA modifications on cytosine”.

What all share (test): DAPPL (digital affinity profiling via proximity ligation, sequencing); 10 mM Tris-HCl pH 7.5, 50 mM NaCl, 1 mM DTT, 4% glycerol, room temperature, 30 min; GST-TFs on glutathione beads, 16-mer random dsDNA library, 0.1% formaldehyde crosslink after washing; high values mean tight binding
In assay [1] the target is T1, FEV (Homo sapiens, UniProt Q99581 1-238).
T1 sequence: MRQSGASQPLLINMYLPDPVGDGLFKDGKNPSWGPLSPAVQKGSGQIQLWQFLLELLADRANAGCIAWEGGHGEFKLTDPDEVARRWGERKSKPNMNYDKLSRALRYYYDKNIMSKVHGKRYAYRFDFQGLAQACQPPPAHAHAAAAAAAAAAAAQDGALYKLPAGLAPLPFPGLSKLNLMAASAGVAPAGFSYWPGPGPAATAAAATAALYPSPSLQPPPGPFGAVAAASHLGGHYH
Conditions: protein: recombinant; tags: N-terminal GST; dsDNA, one strand shown. A digest of the protocol: (§1)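 Pools were built from human transcription factors expressed in yeast as GST fusions, captured on glutathione beads and DNA-barcoded, along with a tag-only sample. Incubation with 200 nmole of a 16-mer random double-stranded DNA library lasted 30 min at room temperature in Tris/NaCl/DTT/glycerol buffer, and was followed by washing, 0.1% formaldehyde crosslinking, proximity ligation, PCR amplification and Illumina NextSeq500 sequencing. Binding signal is the quotient of each hexamer's read frequency for a factor and its frequency for the tag-only sample.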

Assay [2] has as its target ETV5 (Homo sapiens, UniProt P41161 1-510). The following applies: protein: recombinant; tags: N-terminal GST; dsDNA, one strand shown. The gist of the method: as §1
The target of assay [3] is HSF1 (Homo sapiens, UniProt Q00613 1-529). The following applies: protein: recombinant; tags: N-terminal GST; chain copies: 3; dsDNA, one strand shown. The gist of the method:
as §1

Assay [4] concerns the target T2, SPIC (Homo sapiens, UniProt Q8N5J4 1-248).
T2 sequence: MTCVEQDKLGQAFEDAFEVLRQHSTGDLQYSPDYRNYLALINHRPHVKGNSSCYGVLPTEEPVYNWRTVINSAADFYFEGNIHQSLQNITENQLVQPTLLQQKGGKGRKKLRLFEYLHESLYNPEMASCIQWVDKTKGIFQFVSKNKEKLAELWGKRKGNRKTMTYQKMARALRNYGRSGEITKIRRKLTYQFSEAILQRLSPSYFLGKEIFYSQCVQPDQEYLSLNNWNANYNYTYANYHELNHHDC
The following applies: protein: recombinant; tags: N-terminal GST; dsDNA, one strand shown. The gist of the method: as §1

The target in assay [5] is ELF4 (Homo sapiens, UniProt Q99607 1-663). Conditions: protein: recombinant; tags: N-terminal GST; dsDNA, one strand shown. A digest of the protocol: as §1
Chain of ELF4 (Q99607 whole entry): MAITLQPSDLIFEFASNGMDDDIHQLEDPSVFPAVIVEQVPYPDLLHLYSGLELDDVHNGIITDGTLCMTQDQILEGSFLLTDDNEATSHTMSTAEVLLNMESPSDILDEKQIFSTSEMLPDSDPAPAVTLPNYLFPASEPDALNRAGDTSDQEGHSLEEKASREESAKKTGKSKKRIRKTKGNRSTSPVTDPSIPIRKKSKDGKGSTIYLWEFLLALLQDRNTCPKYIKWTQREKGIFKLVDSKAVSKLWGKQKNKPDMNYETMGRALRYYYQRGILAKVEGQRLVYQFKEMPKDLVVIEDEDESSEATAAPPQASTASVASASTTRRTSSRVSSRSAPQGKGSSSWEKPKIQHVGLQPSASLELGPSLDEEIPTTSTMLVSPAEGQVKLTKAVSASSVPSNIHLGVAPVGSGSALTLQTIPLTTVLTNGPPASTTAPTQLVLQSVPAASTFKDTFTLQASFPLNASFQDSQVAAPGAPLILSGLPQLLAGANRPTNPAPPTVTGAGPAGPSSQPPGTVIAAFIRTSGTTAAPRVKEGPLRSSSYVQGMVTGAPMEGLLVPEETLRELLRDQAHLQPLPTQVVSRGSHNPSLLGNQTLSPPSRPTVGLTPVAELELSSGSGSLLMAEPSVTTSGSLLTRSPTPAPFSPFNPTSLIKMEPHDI
In assay [6] the target is T3, ELK4 (Homo sapiens, UniProt P28324-2 1-405).
T3 sequence: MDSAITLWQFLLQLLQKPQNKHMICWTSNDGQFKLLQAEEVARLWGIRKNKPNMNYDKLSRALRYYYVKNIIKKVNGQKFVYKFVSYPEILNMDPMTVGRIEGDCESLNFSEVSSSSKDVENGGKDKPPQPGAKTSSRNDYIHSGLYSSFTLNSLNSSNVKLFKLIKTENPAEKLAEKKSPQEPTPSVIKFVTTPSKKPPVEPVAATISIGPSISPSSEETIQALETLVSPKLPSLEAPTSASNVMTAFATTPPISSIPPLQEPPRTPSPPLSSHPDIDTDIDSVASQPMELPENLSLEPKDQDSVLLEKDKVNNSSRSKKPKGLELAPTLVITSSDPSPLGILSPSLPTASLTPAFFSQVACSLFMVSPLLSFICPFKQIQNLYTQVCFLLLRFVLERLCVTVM
Conditions: protein: recombinant; tags: N-terminal GST; dsDNA, one strand shown. A digest of the protocol: as §1

In assay [7] the target is T4, ETV2 (Homo sapiens, UniProt O00321 1-342).
T4 sequence: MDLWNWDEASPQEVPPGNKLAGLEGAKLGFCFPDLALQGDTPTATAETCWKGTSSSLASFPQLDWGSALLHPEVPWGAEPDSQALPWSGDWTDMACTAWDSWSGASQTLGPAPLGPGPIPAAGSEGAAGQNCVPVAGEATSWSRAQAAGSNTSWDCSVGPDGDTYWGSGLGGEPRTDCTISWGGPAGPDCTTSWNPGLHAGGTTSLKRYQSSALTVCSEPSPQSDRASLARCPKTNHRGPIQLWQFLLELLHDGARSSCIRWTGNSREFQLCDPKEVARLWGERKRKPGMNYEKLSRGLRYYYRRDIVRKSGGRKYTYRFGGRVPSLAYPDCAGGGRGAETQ
Conditions: protein: recombinant; tags: N-terminal GST; dsDNA, one strand shown. The gist of the method:
as §1

Assay [8] deals with T5, ELF3 (Homo sapiens, UniProt P78545 1-371).
T5 sequence: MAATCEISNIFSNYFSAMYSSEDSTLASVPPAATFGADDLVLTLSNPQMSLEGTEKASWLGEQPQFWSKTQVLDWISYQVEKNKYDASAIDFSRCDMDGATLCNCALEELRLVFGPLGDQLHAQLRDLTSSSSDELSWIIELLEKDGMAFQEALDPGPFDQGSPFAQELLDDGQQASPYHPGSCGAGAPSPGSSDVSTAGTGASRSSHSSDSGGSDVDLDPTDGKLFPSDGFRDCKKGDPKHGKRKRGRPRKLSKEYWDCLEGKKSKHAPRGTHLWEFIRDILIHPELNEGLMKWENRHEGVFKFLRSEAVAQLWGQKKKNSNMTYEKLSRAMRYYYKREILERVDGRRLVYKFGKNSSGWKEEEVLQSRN
Conditions: protein: recombinant; tags: N-terminal GST; dsDNA, one strand shown. The gist of the method: as §1

The target in assay [9] is CRX (Homo sapiens, UniProt O43186 1-299). Conditions: protein: recombinant; tags: N-terminal GST; dsDNA, one strand shown. A digest of the protocol:
as §1

For assay [10], the target named is ETV1 (Homo sapiens, UniProt P50549 1-477). The following applies: protein: recombinant; tags: N-terminal GST; dsDNA, one strand shown. A digest of the protocol:
as §1

Assay [11] concerns the target T6, ERF (Homo sapiens, UniProt P50548 1-548).
T6 sequence: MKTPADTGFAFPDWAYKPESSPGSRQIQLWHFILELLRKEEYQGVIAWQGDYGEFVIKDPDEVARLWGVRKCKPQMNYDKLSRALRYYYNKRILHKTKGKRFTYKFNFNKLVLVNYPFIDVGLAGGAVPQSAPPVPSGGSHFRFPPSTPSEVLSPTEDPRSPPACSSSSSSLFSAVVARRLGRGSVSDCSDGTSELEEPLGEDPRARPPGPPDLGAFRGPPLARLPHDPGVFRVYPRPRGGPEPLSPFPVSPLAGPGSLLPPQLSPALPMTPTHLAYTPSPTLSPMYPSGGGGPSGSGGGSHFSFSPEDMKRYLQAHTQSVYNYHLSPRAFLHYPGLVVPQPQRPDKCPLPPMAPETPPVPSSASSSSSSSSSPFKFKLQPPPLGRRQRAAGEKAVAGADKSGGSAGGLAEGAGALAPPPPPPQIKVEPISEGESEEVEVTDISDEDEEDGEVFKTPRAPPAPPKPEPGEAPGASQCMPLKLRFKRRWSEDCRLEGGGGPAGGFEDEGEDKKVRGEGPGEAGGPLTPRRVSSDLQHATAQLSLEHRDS
Conditions: protein: recombinant; tags: N-terminal GST; dsDNA, one strand shown. The gist of the method:
as §1

Assay [12] deals with T7, ETV3L (Homo sapiens, UniProt Q6ZN32 1-361).
T7 sequence: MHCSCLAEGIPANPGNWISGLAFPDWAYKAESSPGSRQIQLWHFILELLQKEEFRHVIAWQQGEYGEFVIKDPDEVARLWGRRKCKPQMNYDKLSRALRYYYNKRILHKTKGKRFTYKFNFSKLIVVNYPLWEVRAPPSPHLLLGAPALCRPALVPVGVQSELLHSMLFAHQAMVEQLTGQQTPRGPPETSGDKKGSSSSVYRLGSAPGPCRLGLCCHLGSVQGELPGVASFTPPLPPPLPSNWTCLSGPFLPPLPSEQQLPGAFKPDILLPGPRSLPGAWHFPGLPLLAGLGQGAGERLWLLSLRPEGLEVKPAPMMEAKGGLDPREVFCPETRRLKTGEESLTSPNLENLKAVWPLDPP
Conditions: protein: recombinant; tags: N-terminal GST; dsDNA, one strand shown. The gist of the method:
as §1

Assay [13] addresses T8, ETS2 (Homo sapiens, UniProt P15036 1-469).
T8 sequence: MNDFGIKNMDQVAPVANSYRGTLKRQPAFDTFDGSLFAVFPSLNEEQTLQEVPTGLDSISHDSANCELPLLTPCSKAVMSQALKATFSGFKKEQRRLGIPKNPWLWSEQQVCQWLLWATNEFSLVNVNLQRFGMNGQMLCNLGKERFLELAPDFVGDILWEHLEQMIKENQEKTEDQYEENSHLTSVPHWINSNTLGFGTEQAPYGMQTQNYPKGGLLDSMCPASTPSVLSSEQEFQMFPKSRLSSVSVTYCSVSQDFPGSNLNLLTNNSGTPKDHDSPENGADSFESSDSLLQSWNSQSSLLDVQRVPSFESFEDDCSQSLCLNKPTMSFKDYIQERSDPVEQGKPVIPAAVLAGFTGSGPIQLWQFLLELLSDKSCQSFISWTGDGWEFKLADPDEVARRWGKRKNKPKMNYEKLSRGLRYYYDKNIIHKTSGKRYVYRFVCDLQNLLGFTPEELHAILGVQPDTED
The following applies: protein: recombinant; tags: N-terminal GST; dsDNA, one strand shown. A digest of the protocol:
as §1

Assay [14] deals with T9, SPDEF (Homo sapiens, UniProt O95238 1-335).
T9 sequence: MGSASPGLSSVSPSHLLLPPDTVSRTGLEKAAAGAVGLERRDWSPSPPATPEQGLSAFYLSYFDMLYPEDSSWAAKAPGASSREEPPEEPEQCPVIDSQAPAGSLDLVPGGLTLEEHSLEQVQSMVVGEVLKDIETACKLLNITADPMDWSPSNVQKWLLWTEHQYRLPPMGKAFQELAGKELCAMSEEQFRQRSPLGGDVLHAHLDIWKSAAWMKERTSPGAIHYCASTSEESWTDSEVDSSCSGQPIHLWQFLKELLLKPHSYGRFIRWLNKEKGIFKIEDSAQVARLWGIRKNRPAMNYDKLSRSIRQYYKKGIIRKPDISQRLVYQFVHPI
Conditions: protein: recombinant; tags: N-terminal GST; dsDNA, one strand shown. The gist of the method:
as §1

For assay [15], the target named is T10, ETV7 (Homo sapiens, UniProt Q9Y603 1-341).
T10 sequence: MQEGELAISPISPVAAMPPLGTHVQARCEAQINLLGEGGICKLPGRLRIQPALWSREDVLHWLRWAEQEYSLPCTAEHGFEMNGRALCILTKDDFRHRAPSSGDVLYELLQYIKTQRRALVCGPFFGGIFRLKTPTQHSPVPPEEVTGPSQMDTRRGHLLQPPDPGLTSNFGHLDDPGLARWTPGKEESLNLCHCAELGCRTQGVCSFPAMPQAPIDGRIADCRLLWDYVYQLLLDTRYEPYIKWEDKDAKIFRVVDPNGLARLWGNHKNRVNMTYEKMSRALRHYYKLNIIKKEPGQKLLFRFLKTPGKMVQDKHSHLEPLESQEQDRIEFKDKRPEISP
The following applies: protein: recombinant; tags: N-terminal GST; dsDNA, one strand shown. The gist of the method:
as §1

Assay [16] addresses T11, ELF5 (Homo sapiens, UniProt Q9UKW6-2 1-255).
T11 sequence: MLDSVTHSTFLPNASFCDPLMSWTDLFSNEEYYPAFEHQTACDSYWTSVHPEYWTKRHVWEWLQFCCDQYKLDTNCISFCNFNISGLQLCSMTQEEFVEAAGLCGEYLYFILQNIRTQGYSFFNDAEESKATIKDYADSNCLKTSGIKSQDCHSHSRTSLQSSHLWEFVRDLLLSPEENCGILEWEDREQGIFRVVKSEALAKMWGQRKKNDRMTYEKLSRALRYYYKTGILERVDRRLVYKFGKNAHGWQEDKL
The following applies: protein: recombinant; tags: N-terminal GST; dsDNA, one strand shown. The gist of the method: as §1

Assay [17] has as its target T12, ETV3 (Homo sapiens, UniProt P41162-2 1-143).
T12 sequence: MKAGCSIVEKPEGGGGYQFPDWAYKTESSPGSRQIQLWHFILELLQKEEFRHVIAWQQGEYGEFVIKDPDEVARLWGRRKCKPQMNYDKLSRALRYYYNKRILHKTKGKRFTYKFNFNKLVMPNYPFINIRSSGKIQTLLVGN
Conditions: protein: recombinant; tags: N-terminal GST; dsDNA, one strand shown. The gist of the method:
as §1

Assay [18] has as its target ETV6 (Homo sapiens, UniProt P41212 1-452). Conditions: protein: recombinant; tags: N-terminal GST; dsDNA, one strand shown. The gist of the method:
as §1

Chain of ETV1 (P50549 whole entry): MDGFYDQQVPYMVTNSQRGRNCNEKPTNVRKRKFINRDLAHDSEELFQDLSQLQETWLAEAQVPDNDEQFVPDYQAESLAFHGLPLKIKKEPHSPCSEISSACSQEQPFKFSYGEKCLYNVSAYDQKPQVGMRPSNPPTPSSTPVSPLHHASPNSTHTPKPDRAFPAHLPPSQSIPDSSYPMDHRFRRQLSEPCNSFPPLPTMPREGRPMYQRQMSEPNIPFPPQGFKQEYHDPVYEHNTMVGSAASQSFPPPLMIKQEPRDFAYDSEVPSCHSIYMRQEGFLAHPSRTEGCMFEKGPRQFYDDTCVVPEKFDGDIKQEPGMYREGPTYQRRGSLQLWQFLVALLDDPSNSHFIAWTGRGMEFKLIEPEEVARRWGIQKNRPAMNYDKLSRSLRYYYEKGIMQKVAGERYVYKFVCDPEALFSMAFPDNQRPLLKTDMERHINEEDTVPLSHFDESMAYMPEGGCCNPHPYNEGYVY
Chain of HSF1 (Q00613 whole entry): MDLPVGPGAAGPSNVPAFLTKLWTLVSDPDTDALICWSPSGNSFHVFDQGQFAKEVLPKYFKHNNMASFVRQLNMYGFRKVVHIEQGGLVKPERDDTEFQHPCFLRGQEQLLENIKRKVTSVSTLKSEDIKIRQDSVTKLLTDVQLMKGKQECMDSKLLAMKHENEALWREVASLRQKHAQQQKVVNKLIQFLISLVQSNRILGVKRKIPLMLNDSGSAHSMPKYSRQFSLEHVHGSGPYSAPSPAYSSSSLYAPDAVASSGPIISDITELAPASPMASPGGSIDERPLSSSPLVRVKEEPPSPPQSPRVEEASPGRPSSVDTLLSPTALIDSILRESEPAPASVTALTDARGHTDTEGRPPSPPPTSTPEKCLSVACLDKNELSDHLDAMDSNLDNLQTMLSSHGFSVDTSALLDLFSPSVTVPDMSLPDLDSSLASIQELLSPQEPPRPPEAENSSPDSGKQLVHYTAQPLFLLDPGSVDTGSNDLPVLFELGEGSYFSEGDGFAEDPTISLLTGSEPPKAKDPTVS
Chain of CRX (O43186 whole entry): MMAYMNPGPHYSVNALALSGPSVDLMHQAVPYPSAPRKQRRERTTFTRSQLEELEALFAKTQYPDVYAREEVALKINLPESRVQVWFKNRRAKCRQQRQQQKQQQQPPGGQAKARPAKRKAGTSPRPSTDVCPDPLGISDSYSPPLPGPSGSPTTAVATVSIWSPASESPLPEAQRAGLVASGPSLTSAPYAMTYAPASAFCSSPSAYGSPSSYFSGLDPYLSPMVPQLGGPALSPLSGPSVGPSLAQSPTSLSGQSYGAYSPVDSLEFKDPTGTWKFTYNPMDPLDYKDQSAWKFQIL
Chain of ETV6 (P41212 whole entry): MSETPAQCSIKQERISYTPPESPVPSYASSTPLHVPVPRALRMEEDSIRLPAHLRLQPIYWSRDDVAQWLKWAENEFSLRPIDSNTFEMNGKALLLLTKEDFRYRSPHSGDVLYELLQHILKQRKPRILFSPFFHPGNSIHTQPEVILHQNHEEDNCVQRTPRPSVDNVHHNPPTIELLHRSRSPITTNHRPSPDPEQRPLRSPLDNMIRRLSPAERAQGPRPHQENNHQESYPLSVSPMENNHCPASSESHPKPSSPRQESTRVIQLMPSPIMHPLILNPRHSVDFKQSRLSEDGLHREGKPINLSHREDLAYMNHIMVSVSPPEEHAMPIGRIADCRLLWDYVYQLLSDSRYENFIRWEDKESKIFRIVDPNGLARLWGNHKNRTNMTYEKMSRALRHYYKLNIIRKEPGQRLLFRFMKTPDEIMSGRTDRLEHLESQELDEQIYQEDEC
Chain of ETV5 (P41161 whole entry): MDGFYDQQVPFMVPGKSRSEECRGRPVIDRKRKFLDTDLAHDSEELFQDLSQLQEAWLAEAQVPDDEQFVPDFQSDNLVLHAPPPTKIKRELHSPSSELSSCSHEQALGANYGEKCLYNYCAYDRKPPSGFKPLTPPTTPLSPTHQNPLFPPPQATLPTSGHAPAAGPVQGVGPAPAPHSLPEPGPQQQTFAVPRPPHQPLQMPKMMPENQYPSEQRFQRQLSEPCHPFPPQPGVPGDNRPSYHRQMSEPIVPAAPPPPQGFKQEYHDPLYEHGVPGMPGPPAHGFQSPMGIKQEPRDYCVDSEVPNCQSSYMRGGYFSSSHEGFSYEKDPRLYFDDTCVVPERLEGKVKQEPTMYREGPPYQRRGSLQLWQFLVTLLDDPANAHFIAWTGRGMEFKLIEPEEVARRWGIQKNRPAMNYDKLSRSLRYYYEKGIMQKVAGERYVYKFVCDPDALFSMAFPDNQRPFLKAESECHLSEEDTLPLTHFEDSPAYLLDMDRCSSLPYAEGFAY

Regarding TAAGAT, the binding signal in assay [1] is 1.15 fold enrichment (6-mer frequency, TF over GST control); in [2] it was 1.13 fold enrichment (6-mer frequency, TF over GST control); in assay [3], 1.76 fold enrichment (6-mer frequency, TF over GST control); in assay [4], 1.25 fold enrichment (6-mer frequency, TF over GST control); in assay [5], 1.21 fold enrichment (6-mer frequency, TF over GST control); in assay [6] it was 1.29 fold enrichment (6-mer frequency, TF over GST control). In addition, the binding signal was 1.31 fold enrichment (6-mer frequency, TF over GST control) in [7]; 1.3 fold enrichment (6-mer frequency, TF over GST control) in assay [8]; 2.49 fold enrichment (6-mer frequency, TF over GST control) in assay [9]; 1.28 fold enrichment (6-mer frequency, TF over GST control) in assay [10]; 1.3 fold enrichment (6-mer frequency, TF over GST control) in assay [11]; 1.12 fold enrichment (6-mer frequency, TF over GST control) in [12]. In addition, the binding signal in [13] was 1.19 fold enrichment (6-mer frequency, TF over GST control); in assay [14] it was 1.31 fold enrichment (6-mer frequency, TF over GST control); in assay [15] it was 1.19 fold enrichment (6-mer frequency, TF over GST control); in [16], 1.11 fold enrichment (6-mer frequency, TF over GST control); in assay [17], 1.2 fold enrichment (6-mer frequency, TF over GST control); in assay [18], 1.28 fold enrichment (6-mer frequency, TF over GST control).
